Test results reported in PubChem BioAssay AID1159580 (chemical genetic matrix, 2015).
Values joined by “and” are separate entries in the source; they are usually repeats but may differ in a detail not shown here. Identical values can stand only once. Screen size: about 5,500 compounds; about 2,000 (36%) were called active. Another 18% or so got no clear call; they are omitted. Cut-off read from the data, not from the text of the source: active = normalized growth mostly below about 0.91 (no sharp cut-off); inconclusive = no clear call, values can overlap the other calls; inactive = mostly above about 0.92. Some of the results follow.

Assay: chemical genetic growth profiling, strain panel (AID 1159580);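 note: tested at 20 µM; growth read once vehicle control cultures reached saturation at 30 °C; 1 = growth at the plate median or of vehicle wells; lower values mean less growth of the strain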
Conditions: growth OD

Measured: normalized growth

NC/C=C/C(=O)O
inactive: S. cerevisiae deletion strains, locus YJR043C, strain POL32, stronger effect = lower value 1.04 | S. cerevisiae deletion strains, locus YJR075W, strain HOC1, stronger effect = lower value 1.01 | S. cerevisiae deletion strains, locus YKL009W, strain mrt4, stronger effect = lower value 1.03 | S. cerevisiae deletion strains, locus YKL068W, stronger effect = lower value 1.01 | S. cerevisiae deletion strains, locus YKL085W, strain MDH1 (second series), stronger effect = lower value 1.01 | S. cerevisiae deletion strains, locus YKL085W, strain MDH1, stronger effect = lower value 1.01 | S. cerevisiae deletion strains, locus YKL160W, strain elf1, stronger effect = lower value 0.981 | S. cerevisiae deletion strains, locus YKL190W, strain CNB1, stronger effect = lower value 1.02 | S. cerevisiae deletion strains, locus YKR001C, strain vps1, stronger effect = lower value 1.02 | S. cerevisiae deletion strains, locus YKR026C, strain gcn3, stronger effect = lower value 0.987 | S. cerevisiae deletion strains, locus YKR091W, strain srl3, stronger effect = lower value 1.01 | S. cerevisiae deletion strains, locus YLL001W, strain dnm1, stronger effect = lower value 1 | S. cerevisiae deletion strains, locus YLL026W, stronger effect = lower value 1 | S. cerevisiae deletion strains, locus YLL041C, strain sdh2, stronger effect = lower value 1.01 | S. cerevisiae deletion strains, locus YLR027C, strain aat2, stronger effect = lower value 1.01 | S. cerevisiae deletion strains, locus YLR039C, strain RIC1, stronger effect = lower value 1.07 | S. cerevisiae deletion strains, locus YLR058C, strain SHM2, stronger effect = lower value 1.02 | S. cerevisiae deletion strains, locus YLR102C, strain apc9, stronger effect = lower value 1.01 | S. cerevisiae deletion strains, locus YLR221C, strain rsa3, stronger effect = lower value 0.999 | S. cerevisiae deletion strains, locus YLR258W, strain gsy2, stronger effect = lower value 1.02 | S. cerevisiae deletion strains, locus YLR262C, strain YPT6 (second series), stronger effect = lower value 1.01 | S. cerevisiae deletion strains, locus YLR262C, strain YPT6, stronger effect = lower value 1.03 | S. cerevisiae deletion strains, locus YLR268W, strain sec22, stronger effect = lower value 0.98 | S. cerevisiae deletion strains, locus YLR320W, strain mms22, stronger effect = lower value 1.01 | S. cerevisiae deletion strains, locus YLR330W, strain CHS5, stronger effect = lower value 1.01 | S. cerevisiae deletion strains, locus YLR342W, strain FKS1 (second series), stronger effect = lower value 1.11 | S. cerevisiae deletion strains, locus YLR342W, strain FKS1, stronger effect = lower value 1.01 | S. cerevisiae deletion strains, locus YLR357W, strain rsc2, stronger effect = lower value 1.1 | S. cerevisiae deletion strains, locus YLR370C, strain arc18, stronger effect = lower value 1.01 | S. cerevisiae deletion strains, locus YLR371W, strain rom2, stronger effect = lower value 1.02 | S. cerevisiae deletion strains, locus YLR384C, strain iki3, stronger effect = lower value 1.02 | S. cerevisiae deletion strains, locus YLR418C, strain cdc73, stronger effect = lower value 0.943 | S. cerevisiae deletion strains, locus YML016C, strain PPZ1, stronger effect = lower value 1.01 | S. cerevisiae deletion strains, locus YML032C, strain rad52, stronger effect = lower value 1.05 | S. cerevisiae deletion strains, locus YML120C, strain ndi1, stronger effect = lower value 1.01 | S. cerevisiae deletion strains, locus YML124C, strain tub3, stronger effect = lower value 1.01 | S. cerevisiae deletion strains, locus YMR058W, strain fet3, stronger effect = lower value 1.01 | S. cerevisiae deletion strains, locus YMR078C, strain ctf18, stronger effect = lower value 1.02 | S. cerevisiae deletion strains, locus YMR125W, strain sto1, stronger effect = lower value 1.04 | S. cerevisiae deletion strains, locus YMR129W, stronger effect = lower value 0.973 | S. cerevisiae deletion strains, locus YMR205C, strain PFK2, stronger effect = lower value 1.02 | S. cerevisiae deletion strains, locus YMR223W, strain ubp8, stronger effect = lower value 1.04 | S. cerevisiae deletion strains, locus YMR231W, strain pep5, stronger effect = lower value 1.01 | S. cerevisiae deletion strains, locus YMR263W, strain SAP30, stronger effect = lower value 1.01 | S. cerevisiae deletion strains, locus YMR307W, strain GAS1, stronger effect = lower value 1.02 and 0.997 | S. cerevisiae deletion strains, locus YNL067W, strain RPL9B, stronger effect = lower value 1.01 | S. cerevisiae deletion strains, locus YNL071W, strain lat1, stronger effect = lower value 1.01 | S. cerevisiae deletion strains, locus YNL128W, strain TEP1, stronger effect = lower value 0.988 | S. cerevisiae deletion strains, locus YNL153C, strain GIM3, stronger effect = lower value 1.01 and 1.03 | S. cerevisiae deletion strains, locus YNL175C, strain NOP13, stronger effect = lower value 1 | S. cerevisiae deletion strains, locus YNL197C, strain WHI3, stronger effect = lower value 0.996 | S. cerevisiae deletion strains, locus YNL209W, strain ssb2, stronger effect = lower value 1 | S. cerevisiae deletion strains, locus YNL224C, strain SQS1, stronger effect = lower value 1 | S. cerevisiae deletion strains, locus YNL233W, strain BNI4, stronger effect = lower value 1.02 | S. cerevisiae deletion strains, locus YNL248C, strain rpa49, stronger effect = lower value 1.01 | S. cerevisiae deletion strains, locus YNL250W, strain rad50, stronger effect = lower value 1 | S. cerevisiae deletion strains, locus YNL271C, strain bni1, stronger effect = lower value 1.02 | S. cerevisiae deletion strains, locus YNL298W, strain CLA4, stronger effect = lower value 1.01 | S. cerevisiae deletion strains, locus YNL307C, strain MCK1, stronger effect = lower value 1.05 | S. cerevisiae deletion strains, locus YNL322C, strain KRE1 (second series), stronger effect = lower value 1 | S. cerevisiae deletion strains, locus YNL322C, strain KRE1, stronger effect = lower value 1.01 and 1.02 | S. cerevisiae deletion strains, locus YNR049C, strain mso1, stronger effect = lower value 1.01 | S. cerevisiae deletion strains, locus YNR052C, strain pop2, stronger effect = lower value 1.01 | S. cerevisiae deletion strains, locus YOL006C, strain TOP1, stronger effect = lower value 1.04 | S. cerevisiae deletion strains, locus YOL012C, strain htz1 0.927 | S. cerevisiae deletion strains, locus YOL147C, strain pex11, stronger effect = lower value 1.01 | S. cerevisiae deletion strains, locus YOR001W, strain rrp6, stronger effect = lower value 0.99 | S. cerevisiae deletion strains, locus YOR061W, strain CKA2, stronger effect = lower value 1.01 | S. cerevisiae deletion strains, locus YOR069W, strain VPS5, stronger effect = lower value 1.02 | S. cerevisiae deletion strains, locus YOR070C, strain gyp1, stronger effect = lower value 1 | S. cerevisiae deletion strains, locus YOR080W, strain dia2, stronger effect = lower value 1 | S. cerevisiae deletion strains, locus YOR083W, strain WHI5 (second series), stronger effect = lower value 1.02 | S. cerevisiae deletion strains, locus YOR083W, strain WHI5, stronger effect = lower value 0.971 | S. cerevisiae deletion strains, locus YOR106W, strain vam3, stronger effect = lower value 0.991 | S. cerevisiae deletion strains, locus YOR136W, strain idh2, stronger effect = lower value 1.01 | S. cerevisiae deletion strains, locus YOR144C, strain elg1, stronger effect = lower value 1 | S. cerevisiae deletion strains, locus YOR184W, strain ser1, stronger effect = lower value 1.06 | S. cerevisiae deletion strains, locus YOR265W, strain rbl2, stronger effect = lower value 1.01 | S. cerevisiae deletion strains, locus YOR270C, strain vph1, stronger effect = lower value 1.01 | S. cerevisiae deletion strains, locus YOR290C, strain snf2, stronger effect = lower value 0.993 | S. cerevisiae deletion strains, locus YOR316C, strain cot1, stronger effect = lower value 1.02 | S. cerevisiae deletion strains, locus YPL051W, strain arl3, stronger effect = lower value 0.989 | S. cerevisiae deletion strains, locus YPL055C, strain LGE1, stronger effect = lower value 0.952 and 1.01 | S. cerevisiae deletion strains, locus YPL078C, strain atp4, stronger effect = lower value 0.983 | S. cerevisiae deletion strains, locus YPL106C, strain sse1, stronger effect = lower value 1.02 | S. cerevisiae deletion strains, locus YPL240C, strain hsp82, stronger effect = lower value 0.991 | S. cerevisiae deletion strains, locus YPL241C, strain CIN2, stronger effect = lower value 1.02 and 1 | S. cerevisiae deletion strains, locus YPR119W, strain clb2, stronger effect = lower value 1 | S. cerevisiae deletion strains, locus YPR141C, strain kar3, stronger effect = lower value 1.01 | S. cerevisiae deletion strains, locus YPR163C, strain tif3, stronger effect = lower value 1.01 | S. cerevisiae deletion strains, locus YPR167C, strain met16, stronger effect = lower value 1.01 | S. cerevisiae deletion strains, strain wtn01, stronger effect = lower value 0.982 | S. cerevisiae strains, strain wild type, stronger effect = lower value 1.03
